The supplement of paper PMC11732987, “Enantioselective OTUD7B fragment discovery through chemoproteomics screening and high-throughput optimisation” (Communications Chemistry, 2025)

Columns and labels:
Test in all cases: log2 ratio of Biotin-Ahx-Ub-VS probe labelling (fragment/DMSO); higher = less target engagement (more negative = stronger competition), active = hit call of the paper (q ≤ 0.05, log2 ratio ≤ -1)
Conditions in all cases: compound concentration: 200 uM; treatment time: 3 h
USP16 = USP16 (UniProt Q9Y5T5)
Procedure, shortened: (§1)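 Labelled DUBs from HEK293T lysate were NeutrAvidin-enriched, digested with LysC and trypsin, and run by diaPASEF LC-MS/MS. Before that, each 495 µg sample in Tris/CHAPS/IGEPAL buffer with protease inhibitors was treated in triplicate with fragment at 200 µM or vehicle for 3 h, then with Biotin-Ahx-Ub-VS at 0.5 µM final for 1 h. Values are average log2 ratios of fragment over vehicle by unpaired t-test, based on global-median-normalised Spectronaut label-free quantities from proteins with ≥2 unique peptides.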

USP19 = target: T1, USP19 (UniProt O94966)
T1 sequence (whole entry): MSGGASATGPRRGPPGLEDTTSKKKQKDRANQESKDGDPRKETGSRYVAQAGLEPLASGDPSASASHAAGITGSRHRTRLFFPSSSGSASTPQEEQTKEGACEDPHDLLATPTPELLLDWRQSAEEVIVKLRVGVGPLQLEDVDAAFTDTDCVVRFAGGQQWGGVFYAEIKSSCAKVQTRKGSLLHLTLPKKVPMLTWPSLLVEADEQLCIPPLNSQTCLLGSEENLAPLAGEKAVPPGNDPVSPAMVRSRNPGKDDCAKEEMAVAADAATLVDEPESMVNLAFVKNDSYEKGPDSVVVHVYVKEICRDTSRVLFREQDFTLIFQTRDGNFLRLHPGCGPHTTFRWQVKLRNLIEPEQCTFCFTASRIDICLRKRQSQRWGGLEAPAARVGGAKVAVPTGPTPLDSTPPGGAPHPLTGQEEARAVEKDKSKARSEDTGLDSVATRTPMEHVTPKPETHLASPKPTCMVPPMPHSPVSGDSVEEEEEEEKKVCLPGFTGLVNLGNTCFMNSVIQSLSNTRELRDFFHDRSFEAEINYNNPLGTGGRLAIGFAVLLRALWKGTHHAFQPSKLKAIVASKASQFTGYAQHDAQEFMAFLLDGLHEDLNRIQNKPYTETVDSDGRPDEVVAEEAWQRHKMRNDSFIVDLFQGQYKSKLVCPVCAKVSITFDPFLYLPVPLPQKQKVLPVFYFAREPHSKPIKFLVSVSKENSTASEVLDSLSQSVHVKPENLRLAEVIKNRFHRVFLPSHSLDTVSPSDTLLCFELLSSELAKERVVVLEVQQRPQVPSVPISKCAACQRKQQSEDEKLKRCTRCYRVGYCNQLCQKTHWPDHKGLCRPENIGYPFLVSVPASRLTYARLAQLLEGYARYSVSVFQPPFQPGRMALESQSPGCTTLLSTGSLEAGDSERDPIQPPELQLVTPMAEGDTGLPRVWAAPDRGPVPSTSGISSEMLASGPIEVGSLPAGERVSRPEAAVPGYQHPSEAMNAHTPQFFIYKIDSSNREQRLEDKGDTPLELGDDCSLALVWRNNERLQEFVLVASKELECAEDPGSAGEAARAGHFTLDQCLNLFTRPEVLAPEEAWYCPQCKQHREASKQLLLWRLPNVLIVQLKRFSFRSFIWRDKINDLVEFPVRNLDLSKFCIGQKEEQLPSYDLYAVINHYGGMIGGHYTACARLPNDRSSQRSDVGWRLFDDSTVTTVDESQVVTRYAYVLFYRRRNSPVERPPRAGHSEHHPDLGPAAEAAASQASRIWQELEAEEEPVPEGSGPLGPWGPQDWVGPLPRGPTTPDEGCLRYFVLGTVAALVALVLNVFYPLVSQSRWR
Procedure, shortened: as §1

USP24 = USP24 (UniProt Q9UPU5)
Procedure, shortened: as §1

USP25 = target: T2, USP25 (UniProt Q9UHP3)
T2 sequence (whole entry): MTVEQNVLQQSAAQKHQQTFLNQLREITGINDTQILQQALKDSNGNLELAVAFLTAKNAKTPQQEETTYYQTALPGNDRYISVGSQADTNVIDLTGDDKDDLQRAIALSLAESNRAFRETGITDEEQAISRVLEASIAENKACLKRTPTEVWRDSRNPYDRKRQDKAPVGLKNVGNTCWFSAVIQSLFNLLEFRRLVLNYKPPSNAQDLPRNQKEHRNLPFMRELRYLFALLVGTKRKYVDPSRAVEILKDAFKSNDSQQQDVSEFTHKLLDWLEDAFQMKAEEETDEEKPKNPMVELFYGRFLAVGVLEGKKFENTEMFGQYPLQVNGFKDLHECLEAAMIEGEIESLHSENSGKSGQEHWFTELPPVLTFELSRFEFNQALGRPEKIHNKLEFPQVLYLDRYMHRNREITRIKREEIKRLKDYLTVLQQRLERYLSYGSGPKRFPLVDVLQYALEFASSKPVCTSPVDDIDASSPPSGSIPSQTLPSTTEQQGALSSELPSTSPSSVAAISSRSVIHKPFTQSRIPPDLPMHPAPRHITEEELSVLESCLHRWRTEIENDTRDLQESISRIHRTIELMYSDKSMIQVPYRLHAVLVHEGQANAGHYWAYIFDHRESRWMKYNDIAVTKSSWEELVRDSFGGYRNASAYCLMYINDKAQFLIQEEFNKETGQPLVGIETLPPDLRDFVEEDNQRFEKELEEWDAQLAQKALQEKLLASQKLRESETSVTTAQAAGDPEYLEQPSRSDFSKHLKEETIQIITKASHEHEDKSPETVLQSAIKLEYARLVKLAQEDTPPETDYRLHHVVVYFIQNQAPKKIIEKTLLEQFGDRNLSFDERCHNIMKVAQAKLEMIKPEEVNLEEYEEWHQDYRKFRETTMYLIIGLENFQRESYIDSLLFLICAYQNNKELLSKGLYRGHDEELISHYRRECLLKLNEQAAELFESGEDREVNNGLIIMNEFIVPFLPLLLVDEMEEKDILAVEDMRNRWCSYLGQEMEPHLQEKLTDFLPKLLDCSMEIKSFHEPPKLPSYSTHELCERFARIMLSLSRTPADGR
Procedure, shortened: as §1

USP28 = target: T3, USP28 (UniProt Q96RU2)
T3 sequence (whole entry): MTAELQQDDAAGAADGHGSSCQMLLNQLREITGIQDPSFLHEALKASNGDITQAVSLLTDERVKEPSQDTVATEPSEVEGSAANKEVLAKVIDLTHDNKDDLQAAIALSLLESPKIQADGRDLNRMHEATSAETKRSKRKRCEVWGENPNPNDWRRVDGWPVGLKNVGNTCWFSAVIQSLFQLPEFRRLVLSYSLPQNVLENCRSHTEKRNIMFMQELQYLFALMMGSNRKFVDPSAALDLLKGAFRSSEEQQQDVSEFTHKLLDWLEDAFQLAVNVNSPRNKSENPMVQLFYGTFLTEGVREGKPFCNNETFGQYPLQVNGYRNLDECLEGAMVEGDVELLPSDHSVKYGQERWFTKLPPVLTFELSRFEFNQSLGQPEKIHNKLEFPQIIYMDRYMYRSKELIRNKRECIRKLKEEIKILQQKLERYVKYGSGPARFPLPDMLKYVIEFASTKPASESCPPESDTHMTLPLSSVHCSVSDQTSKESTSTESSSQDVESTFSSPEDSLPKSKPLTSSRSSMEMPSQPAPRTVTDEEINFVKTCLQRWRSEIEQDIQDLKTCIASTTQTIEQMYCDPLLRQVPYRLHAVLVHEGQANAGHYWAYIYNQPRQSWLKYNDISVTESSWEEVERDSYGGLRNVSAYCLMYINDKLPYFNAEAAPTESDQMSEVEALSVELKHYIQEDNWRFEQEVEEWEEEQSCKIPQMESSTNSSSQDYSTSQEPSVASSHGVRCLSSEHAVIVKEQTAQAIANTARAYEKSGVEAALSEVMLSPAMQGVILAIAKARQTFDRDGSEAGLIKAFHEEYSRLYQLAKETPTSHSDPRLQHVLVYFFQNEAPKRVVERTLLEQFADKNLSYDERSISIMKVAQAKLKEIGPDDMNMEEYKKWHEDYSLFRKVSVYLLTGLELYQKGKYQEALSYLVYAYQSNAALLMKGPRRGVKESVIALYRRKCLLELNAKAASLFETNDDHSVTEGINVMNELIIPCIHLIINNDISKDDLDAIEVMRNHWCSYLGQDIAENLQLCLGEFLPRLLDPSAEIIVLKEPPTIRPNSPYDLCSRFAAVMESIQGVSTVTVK
Procedure, shortened: as §1

Measured: log2 ratio of Biotin-Ahx-Ub-VS probe labelling

Chain of USP16 (Q9Y5T5 whole entry, looked up, the tested form may be a part): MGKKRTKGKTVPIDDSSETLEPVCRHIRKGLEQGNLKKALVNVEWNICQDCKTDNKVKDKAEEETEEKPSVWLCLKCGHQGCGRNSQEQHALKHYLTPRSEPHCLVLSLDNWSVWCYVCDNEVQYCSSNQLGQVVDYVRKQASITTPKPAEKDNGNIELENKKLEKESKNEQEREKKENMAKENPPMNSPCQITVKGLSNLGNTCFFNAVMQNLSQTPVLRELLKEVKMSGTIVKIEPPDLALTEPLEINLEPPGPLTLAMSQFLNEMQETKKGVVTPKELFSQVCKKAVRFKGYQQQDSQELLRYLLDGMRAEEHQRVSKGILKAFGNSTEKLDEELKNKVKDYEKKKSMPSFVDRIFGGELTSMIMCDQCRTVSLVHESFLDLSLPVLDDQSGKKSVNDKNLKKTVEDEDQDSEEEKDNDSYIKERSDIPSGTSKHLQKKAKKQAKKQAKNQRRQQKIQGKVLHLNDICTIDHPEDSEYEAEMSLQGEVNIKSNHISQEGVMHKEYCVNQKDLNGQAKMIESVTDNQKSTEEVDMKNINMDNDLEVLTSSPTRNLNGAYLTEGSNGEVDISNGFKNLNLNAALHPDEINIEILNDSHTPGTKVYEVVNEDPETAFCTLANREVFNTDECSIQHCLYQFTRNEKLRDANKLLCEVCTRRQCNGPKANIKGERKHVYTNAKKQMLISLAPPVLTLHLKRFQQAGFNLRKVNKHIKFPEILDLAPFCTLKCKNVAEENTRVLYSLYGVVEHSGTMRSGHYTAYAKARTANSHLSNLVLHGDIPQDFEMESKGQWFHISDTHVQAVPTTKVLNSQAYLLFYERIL
Chain of USP24 (Q9UPU5 whole entry): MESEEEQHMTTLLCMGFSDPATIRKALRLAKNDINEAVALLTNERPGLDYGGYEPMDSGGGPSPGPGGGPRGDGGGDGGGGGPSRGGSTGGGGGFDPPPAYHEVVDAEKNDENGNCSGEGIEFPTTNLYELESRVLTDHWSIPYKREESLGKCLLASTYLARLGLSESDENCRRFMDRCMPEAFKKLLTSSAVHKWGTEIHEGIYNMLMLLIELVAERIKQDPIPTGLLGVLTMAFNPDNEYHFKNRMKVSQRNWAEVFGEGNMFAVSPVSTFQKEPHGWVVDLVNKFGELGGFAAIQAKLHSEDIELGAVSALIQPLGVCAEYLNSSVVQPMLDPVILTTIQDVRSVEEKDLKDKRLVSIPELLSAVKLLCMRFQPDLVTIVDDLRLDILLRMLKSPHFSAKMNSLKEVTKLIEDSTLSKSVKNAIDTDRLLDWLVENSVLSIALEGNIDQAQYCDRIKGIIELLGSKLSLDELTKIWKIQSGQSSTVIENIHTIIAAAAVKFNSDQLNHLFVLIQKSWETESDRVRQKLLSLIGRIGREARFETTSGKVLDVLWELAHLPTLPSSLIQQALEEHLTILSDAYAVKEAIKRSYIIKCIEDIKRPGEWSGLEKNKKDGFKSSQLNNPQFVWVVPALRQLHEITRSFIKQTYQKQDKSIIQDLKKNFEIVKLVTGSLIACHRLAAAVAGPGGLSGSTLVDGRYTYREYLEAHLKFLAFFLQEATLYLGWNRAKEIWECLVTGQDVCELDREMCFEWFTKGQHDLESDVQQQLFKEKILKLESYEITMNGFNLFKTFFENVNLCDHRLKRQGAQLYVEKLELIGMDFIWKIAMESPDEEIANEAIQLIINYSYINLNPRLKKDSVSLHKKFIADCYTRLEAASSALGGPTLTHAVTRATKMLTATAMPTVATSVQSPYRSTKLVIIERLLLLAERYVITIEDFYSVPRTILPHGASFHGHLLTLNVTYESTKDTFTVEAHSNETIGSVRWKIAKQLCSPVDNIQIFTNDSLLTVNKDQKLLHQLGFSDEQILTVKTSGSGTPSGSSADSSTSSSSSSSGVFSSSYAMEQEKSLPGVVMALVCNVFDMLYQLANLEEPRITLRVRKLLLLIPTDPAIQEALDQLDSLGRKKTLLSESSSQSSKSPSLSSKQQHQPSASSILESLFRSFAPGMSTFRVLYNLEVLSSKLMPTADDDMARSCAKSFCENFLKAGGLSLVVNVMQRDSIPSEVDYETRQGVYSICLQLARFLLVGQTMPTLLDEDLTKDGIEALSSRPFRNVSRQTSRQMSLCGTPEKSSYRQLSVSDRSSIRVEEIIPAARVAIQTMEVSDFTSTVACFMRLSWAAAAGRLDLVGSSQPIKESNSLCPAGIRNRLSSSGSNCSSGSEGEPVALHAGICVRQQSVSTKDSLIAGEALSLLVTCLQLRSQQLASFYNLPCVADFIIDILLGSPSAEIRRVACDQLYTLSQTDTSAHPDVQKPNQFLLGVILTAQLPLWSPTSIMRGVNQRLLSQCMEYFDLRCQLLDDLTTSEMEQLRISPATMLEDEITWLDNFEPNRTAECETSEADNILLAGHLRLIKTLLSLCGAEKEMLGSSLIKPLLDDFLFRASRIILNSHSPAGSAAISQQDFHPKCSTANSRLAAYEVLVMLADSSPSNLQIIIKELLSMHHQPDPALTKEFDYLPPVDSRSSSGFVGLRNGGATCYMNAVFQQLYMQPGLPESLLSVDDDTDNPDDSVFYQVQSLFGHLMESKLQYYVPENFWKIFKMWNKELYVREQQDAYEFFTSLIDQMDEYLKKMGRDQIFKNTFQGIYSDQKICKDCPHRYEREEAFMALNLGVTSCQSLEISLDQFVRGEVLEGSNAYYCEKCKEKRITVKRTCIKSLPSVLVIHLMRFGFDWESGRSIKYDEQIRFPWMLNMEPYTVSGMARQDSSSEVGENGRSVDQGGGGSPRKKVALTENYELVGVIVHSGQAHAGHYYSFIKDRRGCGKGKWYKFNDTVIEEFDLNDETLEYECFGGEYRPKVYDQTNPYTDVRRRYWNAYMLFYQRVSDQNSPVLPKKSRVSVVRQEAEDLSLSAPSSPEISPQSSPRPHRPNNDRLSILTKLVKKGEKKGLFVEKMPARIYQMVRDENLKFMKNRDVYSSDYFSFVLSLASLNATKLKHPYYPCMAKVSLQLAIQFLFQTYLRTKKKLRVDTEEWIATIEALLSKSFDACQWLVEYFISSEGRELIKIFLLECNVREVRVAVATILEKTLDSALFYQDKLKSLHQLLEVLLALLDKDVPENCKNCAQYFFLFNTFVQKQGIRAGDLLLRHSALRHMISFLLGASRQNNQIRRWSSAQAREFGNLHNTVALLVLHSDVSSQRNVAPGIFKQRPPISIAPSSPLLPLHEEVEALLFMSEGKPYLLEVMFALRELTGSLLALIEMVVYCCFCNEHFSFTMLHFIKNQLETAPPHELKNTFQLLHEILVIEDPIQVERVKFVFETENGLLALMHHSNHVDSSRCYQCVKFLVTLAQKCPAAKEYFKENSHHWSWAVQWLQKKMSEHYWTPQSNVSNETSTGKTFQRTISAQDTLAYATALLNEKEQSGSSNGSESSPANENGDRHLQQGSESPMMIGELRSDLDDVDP

Cc1ccc(C(=O)NCCNC(=O)CCl)cc1
inactive: USP16 -0.0901 | USP19 -0.26 | USP24 -0.352 | USP25 -0.498 | USP28 -0.493
